According to PubChem BioAssay:
Values joined by “and” are separate entries in the source; they are usually repeats but may differ in a detail not shown here. Equal entries are not always repeated. For some of these results: Measured potencies and affinities stand elsewhere. Active and inactive are the calls of the source.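 How the source made its calls, unless noted: active means thallium flux through the channel raised or lowered by more than 3 SD from vehicle-only wells, actives on both sides; inactive means the rest.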

Experiments:
[1] = hESC survival regulators, cell-based (AID 493140; call rule not given here;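 further: cells exposed to compounds for four days before counting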); details: human embryonic stem cell survival screen; stronger effect = higher value
[2] = system: Hepatitis C virus NS3 helicase; assay: HCV NS3 helicase inhibitors, primary screen, biochemical, fluorescence polarization, LOPAC1280 library (AID 687035; in the data active means inhibition above about 37%); details: Purified HCV NS3 helicase, Cy5-dT15 ssDNA binding fluorescence polarization; stronger effect = higher value; concentration not given here
[3] = Cy5 fluorescence interference with SSB-bound oligo, artefact control for HCV NS3 helicase inhibitor project, biochemical, NIH Clinical Collection, E. coli SSB (AID 743268; call rule not given here)
[4] = modulation of C. elegans fzo-1 (AID 1259413; call rule not given here;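 further: fzo-1 mutant C. elegans worms in liquid wells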); details: C. elegans fzo-1 modulator screen, mean read-out; stronger effect = higher value
[5] = viability rescue of complex I mutant cybrids, primary screen, cell-based, galactose medium, ATP luminescence (AID 1645843;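 active means z-score of at least 1.8 in each of two replicates, scored against plate mean and spread of sample wells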;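 further: positive z means more ATP and so rescue of galactose-driven cybrid death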); details: complex I mutant cybrid cells, 72 h, stronger effect = higher value
[6] = system: F380Y/beta1; assay: modulators of BK channel variants, profiling panel, selectivity assay, cell-based, U2OS BacMam, thallium flux, beta subunits (AID 1259406); details: at 30 µM;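 further: initial slope of Thallos dye fluorescence rise after thallium is added; log ratio against the mean of 0.3% DMSO vehicle wells on the same plate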
[7] = system: F380Y/beta4; assay: as above; details: at 30 µM
[8] = system: R275C; assay: as above; details: at 30 µM
[9] = system: R275C/beta1; assay: as above; details: at 30 µM
[10] = system: R275C/beta2Delta; assay: as above; details: at 30 µM
[11] = system: R275C/beta4; assay: as above; details: at 30 µM
[12] = system: R275C/Slo1WT/beta2; assay: as above; details: at 30 µM
[13] = liver-stage malaria parasite growth inhibition, primary screen, cell-based, HepG2, luciferase luminescence, HepG2 viability (AID 624349; in the data active means parasite load remaining mostly below about 12%, no sharp cut-off; inactive means mostly above about 10%;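 further: 100% = mean of DMSO negative control wells on the same plate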); details: P. berghei liver stage in HepG2, luciferase luminescence, concentration not given here; parasite load remaining: stronger effect = lower value; viability: measured here: HepG2 viability without parasites
[14] = polyglutamine-triggered caspase-3 activation inhibitors, cell-based (AID 1583); details: polyglutamine-induced caspase-3 activation, cell assay; stronger effect = higher value;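 tested at 10 µM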
[15] = suppressors of polyQ aggregation in yeast, 75Q-TubU reporter (AID 1593); details: Yeast 75Q polyglutamine aggregation reporter
[16] = inhibitors of mitochondrial cytochrome c release, biochemical, purified mitochondria (AID 1603); details: stronger effect = lower value;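 further: mouse liver mitochondria challenged with calcium chloride; signal normalized to the plate average as 100%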
[17] = inhibitors of polyQ protein aggregation (AID 1604); details: polyglutamine-induced protein aggregation inhibition assay; stronger effect = higher value; tested at 2.5 µM
[18] = enhancers of glutamate uptake in motor neurons, MN-1 cell line (AID 1612); details: MN-1 motor neuron cells, stronger effect = higher value;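 further: tested at 1 µM final; 0% = mean of DMSO vehicle wells on each plate; positive means more glutamate uptake than control and negative means less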
[19] = suppressors of polyglutamine aggregation in yeast, 75Q-TubH (AID 1616); details: S. cerevisiae 75Q-TubH polyglutamine aggregation suppression; stronger effect = higher value
[20] = rescue of polyQ-huntingtin neuronal dysfunction in worms, whole organism, C. elegans mechanosensory neurons, N-terminal huntingtin (AID 1599); details: touch response, stronger effect = higher value

C[C@]12CCC(=O)C=C1CC[C@@H]1[C@@H]2[C@@H](O)C[C@@]2(C)[C@H]1CC[C@]2(O)C(=O)CO
inactive: survival [1] 5.5 | inhibition [2] -3% | fluorescence ratio [3] 0.95 | mean signal [4] 278 | z-score [5] 0.565 and 0.385 and -0.22 | log fold change Tl+ flux [6] 0.0243 | log fold change Tl+ flux [7] 0.00205 | log fold change Tl+ flux [8] -0.0265 | log fold change Tl+ flux [9] -0.0128 | log fold change Tl+ flux [10] 0.0134 | log fold change Tl+ flux [11] -0.0399 | log fold change Tl+ flux [12] 0.0266

C[C@]12C=CC(=O)C=C1CC[C@@H]1[C@@H]2C(=O)C[C@@]2(C)[C@H]1CC[C@]2(O)C(=O)CO
inactive: survival [1] 15.9 | z-score [5] 0.315 and 0.45 | log fold change Tl+ flux [6] 0.00863 | log fold change Tl+ flux [7] 0.000343 | log fold change Tl+ flux [8] -0.0236 | log fold change Tl+ flux [9] -0.0318 | log fold change Tl+ flux [10] 0.028 | log fold change Tl+ flux [11] -0.00291 | log fold change Tl+ flux [12] -0.00226
active: fluorescence ratio [3] 0.107

C[C@]12CCC(=O)C=C1CC[C@@H]1[C@@H]2C(=O)C[C@@]2(C)[C@H]1CC[C@]2(O)C(=O)CO
48% and 86.7% and 71%: viability [13]
inactive: survival [1] 29.6 | parasite load remaining [13] 29.2% and 101% and 66.2% | inhibition [2] 1% | fluorescence ratio [3] 0.97 | mean signal [4] 220 | z-score [5] 0.195 | log fold change Tl+ flux [6] -0.034 | log fold change Tl+ flux [7] -0.00179 | log fold change Tl+ flux [8] -0.0438 | log fold change Tl+ flux [9] -0.0165 | log fold change Tl+ flux [10] -0.0316 | log fold change Tl+ flux [11] 0.0193 | log fold change Tl+ flux [12] 0.0155

COc1ccc2cc(CCC(C)=O)ccc2c1
inactive: survival [1] 4.83 | mean signal [4] 213 | z-score [5] 0.395 and 0.51 | log fold change Tl+ flux [6] -0.0534 | log fold change Tl+ flux [12] -0.0751
0.329: aggregation suppression score [19]
13.8%: glutamate uptake change [18]
10.1%: inhibition [14]
91.3%: inhibition of aggregation [17]
0.11: score [15]
active: fluorescence ratio [3] 0.1 | log fold change Tl+ flux [7] -0.162 | log fold change Tl+ flux [8] -0.0871 | log fold change Tl+ flux [9] -0.284 | log fold change Tl+ flux [10] -0.233 | log fold change Tl+ flux [11] -0.216
0.7: cytochrome c release ratio [16]

CC(C)Oc1ccc2c(=O)c(-c3ccccc3)coc2c1
inactive: parasite load remaining [13] 170% | fluorescence ratio [3] 1.05 | mean signal [4] 191 | z-score [5] -0.74 | log fold change Tl+ flux [6] -0.0734 | log fold change Tl+ flux [7] -0.0682 | log fold change Tl+ flux [8] -0.0788 | log fold change Tl+ flux [11] -0.0145 | log fold change Tl+ flux [12] 0.013
active: log fold change Tl+ flux [9] -0.122 | log fold change Tl+ flux [10] -0.0975
63.7%: viability [13]

CC1=C(C(=O)O)N2C(=O)[C@@H](NC(=O)[C@H](N)c3ccccc3)[C@H]2SC1
inactive: survival [1] 10.4 | parasite load remaining [13] 125% and 69.1% and 137% | fluorescence ratio [3] 1.01 | mean signal [4] 265 | log fold change Tl+ flux [6] -0.0395 | log fold change Tl+ flux [7] -0.0677 | log fold change Tl+ flux [8] -0.0778 | log fold change Tl+ flux [9] -0.0268 | log fold change Tl+ flux [10] -0.026 | log fold change Tl+ flux [11] -0.0153 | log fold change Tl+ flux [12] -0.0484
119% and 79.9% and 115%: viability [13]

CN[C@@H]1[C@H](O)[C@H](NC)[C@H]2O[C@@]3(O)C(=O)C[C@@H](C)O[C@H]3O[C@@H]2[C@H]1O
1.46: aggregation suppression score [19]
-0.34%: glutamate uptake change [18]
14.3%: inhibition of aggregation [17]
0.75: rescue above control [20]
0.85: cytochrome c release ratio [16]
16.9%: inhibition [14]
inactive: survival [1] 3.25 | fluorescence ratio [3] 1.06 | z-score [5] 0.84 and 1 | log fold change Tl+ flux [6] 0.00447 | log fold change Tl+ flux [7] 0.0229 | log fold change Tl+ flux [9] 0.0857 | log fold change Tl+ flux [10] -0.00159 | log fold change Tl+ flux [11] 0.0437 | log fold change Tl+ flux [12] -0.0137
active: log fold change Tl+ flux [8] 0.108
1.49: score [15]

Cc1cccc(Nc2ccncc2S(=O)(=O)NC(=O)NC(C)C)c1
active: log fold change Tl+ flux [8] -0.147
83% and 88.5% and 82%: viability [13]
inactive: survival [1] 8.33 | parasite load remaining [13] 136% and 72.2% and 143% | fluorescence ratio [3] 1.01 | mean signal [4] 241 | z-score [5] 1.21 | log fold change Tl+ flux [6] 0.0627 | log fold change Tl+ flux [7] -0.0278 | log fold change Tl+ flux [9] 0.0246 | log fold change Tl+ flux [10] 0.0124 | log fold change Tl+ flux [11] 0.029 | log fold change Tl+ flux [12] 0.0277

CC(=O)OCC[N+](C)(C)C
inactive: fluorescence ratio [3] 1.03 | mean signal [4] 251 | z-score [5] 1.64 and 0.235 | log fold change Tl+ flux [6] 0.000642 | log fold change Tl+ flux [7] -0.0182 | log fold change Tl+ flux [8] -0.00869 | log fold change Tl+ flux [9] -0.00581 | log fold change Tl+ flux [10] -0.00325 | log fold change Tl+ flux [11] 0.0607 | log fold change Tl+ flux [12] 0.0039
26.2%: inhibition [14]
1.05: score [15]
1.31: cytochrome c release ratio [16]
5.33: rescue above control [20]
1.22: aggregation suppression score [19]
-18.6%: glutamate uptake change [18]
74.9%: inhibition of aggregation [17]

Cc1cccc(Nc2ccccc2C(=O)O)c1C
0.19: score [15]
14.6: rescue above control [20]
0.495: aggregation suppression score [19]
1: cytochrome c release ratio [16]
active: log fold change Tl+ flux [6] 0.147 | log fold change Tl+ flux [7] 0.146 | log fold change Tl+ flux [9] 0.182 | log fold change Tl+ flux [10] 0.117
-12.3%: glutamate uptake change [18]
32.9%: inhibition of aggregation [17]
14.9%: inhibition [14]
inactive: survival [1] 12.2 | fluorescence ratio [3] 1 | mean signal [4] 235 | z-score [5] 0.385 and 1.06 | log fold change Tl+ flux [8] 0.009 | log fold change Tl+ flux [11] 0.0837 | log fold change Tl+ flux [12] 0.00462
